# Nrf2 ARE act: qHTS of Nrf2 Activators; 410,000 tested, 0.31% active; AREc32 ARE-luciferase reporter (MCF7-derived line), luminescence, 24 h; AID 624171, 2012; Potency, µM (highest dose often 46.1 µM), for inactives: at the highest dose activation, actives largely listed as activators; note: potency is the fitted concentration of half-maximal effect; % of control where 0% means no effect; nearly all actives have a fitted effect of over 65% in size
#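 Cells of the AREc32 ARE-luciferase line are plated in OPTI-MEM containing 5% FBS and left overnight at 37 deg C. Compounds are pinned in, incubation continues 24 hr, and firefly luciferase signal is then measured.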
# ERG-DNA inh: qHTS for Small Molecule Inhibitors of the ERG Ets/DNA interaction. fluorescence polarization, His-ERG Ets domain / labelled DNA. AID 624246, 2012. Transcriptional regulator ERG (Homo sapiens), P11308. 370,000 tested, 0.028% active. Potency, µM (series often up to 76.9 µM), without a hit: at the highest dose FP activity, negative = inhibition, most hits filed as inhibitors; active = well fitted inhibition curve with a large enough effect in the polarisation, with a control signal flat; inconclusive = small, poorly fitted or top-dose-only effect, or effect the other way, or a change in a side signal; inactive = no such curve, though single readings can be large or run the other way; the % refers to the polarisation;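 note: polarization taken with two DNA probes labelled with fluorescein and Texas red; potency is the fitted concentration of half-maximal effect; % of control where 0% means no effect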
#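 His-tagged ERG Ets domain (1 uM in the protein solution; 300mM KCl, 50mM Tris-HCl, 1mM EDTA, 1mM DTT, pH 7.5) received compound, then a probe mix of 5 nM fluorescein-DNA and 100nM Texas-615-DNA. Fluorescence polarization was read for both dyes.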
# Nrf2 inh: Nrf2 qHTS screen for inhibitors; 360,000 tested, 2.1% active; A549 ARE-Fluc reporter, luciferase luminescence, 18-24 h; Potency, µM (doses to about 46 µM), for the others: top-dose activity change, negative = inhibition, hits mostly inhibitors; note: potency is the fitted concentration of half-maximal effect; % is set by controls: 0 for no effect and ±100 for the full control effect; nearly all actives have a fitted effect of over 60% in size
#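 Two sequential reads on A549 ARE_Fluc cells exposed to compound for 18-24 h: a CellTiter-Fluor fluorescence read for viability, then a luciferase luminescence read for Nrf2/ARE activity.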
# LDHA inh: qHTS assay for inhibitors of human lactate dehydrogenase | 480,000 tested, 0.15% active | AID 1347041, 2019 | L-lactate dehydrogenase A chain (Homo sapiens), P00338 | purified LDHA, NADH/diaphorase-resazurin fluorescence; active compounds read low | activity change, % (values are at about 110 or 230 µM); in the data active = activity change below about -30%; inconclusive = mostly about -25% to -30%;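 note: plate controls were DMSO wells for no effect and wells without enzyme for full effect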
#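 Human LDH5 at 2 nM final in Tris HCl pH 7.4 with 0.06 mM NADH and 0.2 mM pyruvate, reacted 5 minutes at room temperature. Remaining NADH coupled via diaphorase/resazurin; resorufin fluorescence read at 0 and 20 minutes, normalized to enzyme-free and DMSO wells.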
# A549 viability: Nrf2 qHTS screen for inhibitors: counterscreen for cytotoxicity | A549 ARE-Fluc cells, CellTiter-Fluor viability, 18-24 h | Potency, µM (series often up to 46 µM), for inactives: top-dose activity change, negative = cytotoxicity, usual class: inhibitors | 390,000 tested, 0.16% active; note: potency is the fitted concentration of half-maximal effect; % is set by controls: 0 for no effect and ±100 for the full control effect
#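 A549 ARE_Fluc cells in 5% FBS OPTI-MEM were exposed to compounds in concentration-response for 18-24 h at 37 deg C. Viability was read by CellTiter-Fluor fluorescence (Ex 405/Em 525) after 30 min, before the luciferase read.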
# 12-LOX inh: Primary qHTS assay for inhibitors of human arachidonate 12S-lipoxygenase (ALOX12): Round 2 | Polyunsaturated fatty acid lipoxygenase ALOX12 (Homo sapiens), P18054 | purified 12hLO, xylenol orange hydroperoxide absorbance | Potency, µM (highest dose often 108 µM), for the others: at the highest dose activity change, negative = inhibition, usual class: inhibitors | 580,000 tested, 1.1% active | AID 1671190, 2021; note: potency is the fitted concentration of half-maximal effect; % is set by controls: 0 for no effect and ±100 for the full control effect
# Target sequence (P18054 whole entry, looked up): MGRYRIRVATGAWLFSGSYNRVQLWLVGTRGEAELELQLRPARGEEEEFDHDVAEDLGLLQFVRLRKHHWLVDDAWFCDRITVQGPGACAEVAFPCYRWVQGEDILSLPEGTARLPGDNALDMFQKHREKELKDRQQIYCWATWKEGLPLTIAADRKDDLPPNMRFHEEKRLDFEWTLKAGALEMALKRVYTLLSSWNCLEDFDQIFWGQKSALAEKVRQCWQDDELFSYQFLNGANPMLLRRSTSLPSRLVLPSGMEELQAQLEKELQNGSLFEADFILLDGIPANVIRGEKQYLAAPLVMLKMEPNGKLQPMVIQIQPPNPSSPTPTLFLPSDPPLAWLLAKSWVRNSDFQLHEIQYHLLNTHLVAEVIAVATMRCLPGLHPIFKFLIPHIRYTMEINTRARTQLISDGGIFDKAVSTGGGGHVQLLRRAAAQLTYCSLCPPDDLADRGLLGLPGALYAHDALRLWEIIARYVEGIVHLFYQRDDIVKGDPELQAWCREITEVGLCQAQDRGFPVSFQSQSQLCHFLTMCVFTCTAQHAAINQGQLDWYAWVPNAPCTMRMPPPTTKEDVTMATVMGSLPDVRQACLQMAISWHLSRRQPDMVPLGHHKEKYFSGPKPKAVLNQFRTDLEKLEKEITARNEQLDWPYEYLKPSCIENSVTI
#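 Hydroperoxide product was detected by ferrous iron/xylenol orange as the 573 to 405 nm absorbance ratio. Arachidonic acid at 40 uM (final) was turned over for 30 min at room temperature by 150 nM human 12hLO, pH 7.0 Hepes buffer, after 15 min compound preincubation.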
# * marks the source's active call; other numbers are inactive results; ? = inconclusive; . = no result shown; ! = repeats disagree; [ ] = remark or other dose. Hits are enriched below; roughly 2.7% of the tested compounds scored in any of these assays. Unless noted, calls come from the whole dose curve; as a rule, active = well fitted curve in the direction sought with a large enough effect; inconclusive = small, poorly fitted or top-dose-only effect, or another doubt; inactive = no such curve, though single readings can be large; an effect the other way counts as inactive or inconclusive.
SMILES,Nrf2 ARE act,ERG-DNA inh,Nrf2 inh,LDHA inh,A549 viability,12-LOX inh
Cc1oc2cc(OC(=O)N(C)C)ccc2c(=O)c1-c1ccccc1,.,.,.,-2.8,.,-0.5%
Cc1cc(C)cc(OCCOc2cccc(C=C3C(=O)NC(=O)NC3=O)c2)c1,-0.7%,-4.2%,-2.8%,-8.1,-17.9%,12.6µM*
Oc1cc2c(cc1O)[C@H]1c3ccccc3CN[C@@H]1CC2,.,.,.,5.3,.,.
O=C1CC(=O)N(Cc2ccccc2)C(=O)N1,-0.5%,-4.1%,7.0%,-10.8,3.0%,?
C=C[C@H]1CN2CC[C@H]1C[C@@H]2CNCc1ccc(-c2ccccc2)cc1,.,.,.,.,.,-15.3%[176 µM]
Oc1cc2c(cc1O)[C@H]1c3ccccc3CN[C@H]1CC2,.,.,.,.,.,11.2µM*!
c1ccc(N2CCN(c3ncnc4c3nc3n4CCCCC3)CC2)cc1,-0.4%,-6.1%,23.1µM*,-2.0,-16.0%,1.7%
CC(C)(C)c1nc(N2CCN(C(=O)c3ccco3)CC2)c2nnn(Cc3ccccc3Cl)c2n1,0.7%,2.9%,18.4µM*,6.0,2.3%,1.5%
Cc1ccc(OCC(=O)N2CCN(Cc3ccc4c(c3)OCO4)CC2)cc1,2.0%,14.4%,-12.4%,-19.7,1.7%,?
OCC1CN(c2ncccn2)CC12CCNCC2 (stereo not drawn),.,.,.,.,.,18.3%
O=c1[nH]c(=S)[nH]c(O)c1N=Nc1ccc(S(=O)(=O)N2CCc3ccccc32)cc1,8.91µM*,8.5%,19.8%,-11.9,-4.4%,-18.9%
CC12CN3CC(C)(C[N+](C)(C3)C1)C2=O,.,.,.,-0.5,.,-63.8%
COc1ccccc1C=C1C(=O)NC(=S)NC1=O,-0.1%,0.4%,-21.1%,-56.7*,6.0%,?
CCN1C(=O)c2ccccc2Sc2ccc(C(=O)N3CCC4(CC3)OCCO4)cc21,1.0%,0.8%,?,-3.9,-4.2%,17.0%
COCCCn1c(N)c(C(=O)NCCC(C)C)c2nc3ccccc3nc21,0.1%,-2.9%,16.4µM*,33.4,?,-0.1%
O=C(Nc1ccccc1F)N1[C@H]2CC[C@@H]1c1cncnc1C2,.,.,.,.,.,-5.6%
CCCCCCC(=O)N/N=C/c1c(O)n(C2CC2)c(=S)[nH]c1=O,-0.1%,-13.5%,3.1%,2.7,0.6%,2.2%
CSC(C)C(=O)NC(C)Cc1ccc(Br)cc1 (stereo not drawn),.,.,.,-1.1,.,-28.4%
O=C1NC(=O)N(Cc2ccc(F)cc2)C(=O)/C1=C\c1ccc(N2CCCC2)cc1,-1.2%,26.3%,3.5%,-7.1,4.0%,6.0%
COCCNC(=O)Cn1cc(/C=C2\C(=O)NC(=O)N(c3ccccc3F)C2=O)c2ccccc21,-1.1%,3.8%,-4.1%,-0.6,0.0%,0.0%
CCCNS(=O)(=O)c1ccc(OCC(=O)N2CCN(Cc3ccc4c(c3)OCO4)CC2)cc1,-0.1%,-13.1%,8.2µM*,-14.0,-12.9%,0.9%
Clc1cc(CNC2CN3CCC2CC3)cc(Cl)c1OCc1ccccc1 (stereo not drawn),.,.,.,1.8,.,?
CCn1nc(-c2cccs2)nc2c(=O)n(C)c(=O)nc1-2,-3.9%,?,5.17µM*,31.2,1.46µM*,.
Fc1ccc(N2CCN(c3ncnc4c3nc3n4CCCCC3)CC2)cc1,-0.6%,11.1%,8.2µM*,-3.2,1.0%,-25.2%
O=C1Nc2ccccc2CC12CCN2Cc1ccccn1 (stereo not drawn),.,.,.,.,.,67.7%[176 µM]
SMILES,Nrf2 ARE act,ERG-DNA inh,Nrf2 inh,LDHA inh,A549 viability,12-LOX inh
CC(C)c1ccc(N=Nc2c(O)[nH]c(=O)[nH]c2=O)cc1,3.0%,-16.8%,-28.5%,1.3,-17.5%,?
Clc1ccccc1CN1CCN(c2ccccc2)CC1,-0.8%,-25.3%,-16.3%,-10.3,-6.8%,0.891µM*
COc1ccccc1/C=C1\C(=O)NC(=S)N(c2ccccc2)C1=O,0.2%,12.9%,5.7%,-24.4,0.8%,?
O=C1NC(=O)N(c2ccccc2)C(=O)/C1=C/c1ccc(Sc2ccccc2)o1,-0.8%,?,.,-12.6,-6.3%,.
COc1ccc(C=C2C(=O)NC(=S)NC2=O)cc1OC,2.2%,-1.9%,-22.6%,-0.1,-16.8%,?
COc1ccc(C(=O)NCCn2cc(SC(C)c3ccccc3)c3ccccc32)cc1OC (stereo not drawn),0.7%,3.5%,23.1µM*,-3.9,-18.8%,0.0%
O=C1NC(=O)C(=Cc2ccc3ccccc3c2)C(=O)N1,0.1%,9.1%,8.5%,-2.1,?,?
COc1ccc(NC(=O)CCn2cnc3onc(-c4ccc(F)cc4)c3c2=O)cc1OC,2.6%,-9.6%,23.1µM*,-6.9,-13.8%,?
COc1ccc2c(c1)CCc1c(C(=O)Nc3c(C)nn(Cc4ccccc4C)c3C)noc1-2,4.5%,5.0%,18.4µM*,8.2,-5.9%,?
Cc1nn(Cc2ccccc2Cl)c(Cl)c1C(=O)O,-0.2%,14.1%,2.0%,-2.1,8.0%,24.8%
CN(C)c1ccc([N+](=O)[O-])c([N+](=O)[O-])c1,11.2µM*,1.8%,-20.1%,-2.3,?,?
N#Cc1cccc(NC(=O)Nc2ccc3n(c2=O)C[C@H]2C[C@@H]3CN(C3CCOCC3)C2)c1,.,.,.,.,.,15.8µM*
CC1=C(O)C(=O)C=C2C1=CC=C1[C@@]2(C)CC[C@@]2(C)[C@@H]3C[C@](C)(C(=O)O)CC[C@]3(C)CC[C@]12C,.,.,.,.,.,2.43µM*!
C[C@@H]1O[C@@H](O[C@@H]2C=C3CCC4C(CC[C@]5(C)[C@@H](c6ccc(=O)oc6)CC[C@]45O)[C@@]3(C)CC2)[C@H](O)[C@H](O)[C@H]1O (stereo partly drawn),-2.4%,-1.9%,?,-0.5,?,18.8%
O=c1[nH]c(=S)[nH]c(O)c1N=Nc1ccc(SC(F)F)cc1,15.8µM*,1.2%,4.9%,-6.7,-0.2%,?
COc1ccc2c(c1)c(CC(=O)Nc1c(C)cccc1C)c(C)n2C(=O)c1ccc(Cl)cc1,0.6%,3.5%,23.1µM*,-0.6,-19.7%,?

# From PubChem BioAssay
